# In the supplement of paper PMC9694430:
# What was measured:
# Assay in all cases: thermal shift delta Tm vs DMSO control; higher = stronger stabilization (binding)
# Details in all cases: 12.5 µM; protein concentration 2 µM
# LOC_OS01G57100-cb003 = tested on: LOC_OS01G57100-cb003
# Procedure, shortened: (§1)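 Compounds dissolved in DMSO were added to purified rice kinase domain constructs, which had been expressed in E. coli, for differential scanning fluorimetry. Each well held 19.5 μl of 2 μM kinase in 100 mM potassium phosphate pH 7.5, 150 mM NaCl, 10% glycerol and 5 × SYPRO Orange. Fluorescence was followed from 25°C to 95°C at a rate of 0.05°C/s. Shifts in Boltzmann-fitted melting temperature are triplicate means relative to DMSO-only protein.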
# LOC_OS01G60330-cb001 = tested on: LOC_OS01G60330-cb001
# Procedure, shortened: as §1
# LOC_OS01G60700-cb002 = tested on: LOC_OS01G60700-cb002
# Procedure, shortened: as §1
# LOC_OS01G63280-cb003 = tested on: LOC_OS01G63280-cb003
# Procedure, shortened: as §1
# LOC_OS01G67340-cb003 = tested on: LOC_OS01G67340-cb003
# Procedure, shortened: as §1
# LOC_OS01G70970-cb002 = tested on: LOC_OS01G70970-cb002
# Procedure, shortened: as §1
# LOC_OS02G07810-cb001 = tested on: LOC_OS02G07810-cb001
# Procedure, shortened: as §1
# LOC_OS02G08530-cb003 = tested on: LOC_OS02G08530-cb003
# Procedure, shortened: as §1
# LOC_OS02G14120-cb001 = tested on: LOC_OS02G14120-cb001
# Procedure, shortened: as §1
# LOC_OS02G17970-cb001 = tested on: LOC_OS02G17970-cb001
# Procedure, shortened: as §1
Structure (SMILES),thermal shift delta Tm (LOC_OS01G57100-cb003),thermal shift delta Tm (LOC_OS01G60330-cb001),thermal shift delta Tm (LOC_OS01G60700-cb002),thermal shift delta Tm (LOC_OS01G63280-cb003),thermal shift delta Tm (LOC_OS01G67340-cb003),thermal shift delta Tm (LOC_OS01G70970-cb002),thermal shift delta Tm (LOC_OS02G07810-cb001),thermal shift delta Tm (LOC_OS02G08530-cb003),thermal shift delta Tm (LOC_OS02G14120-cb001),thermal shift delta Tm (LOC_OS02G17970-cb001)
O=C(Nc1cc(C(F)(F)F)cc(C(F)(F)F)c1)c1cc(Cl)ccc1O,1.44 °C,1.34 °C,2.1 °C,1.28 °C,0.01 °C,0.57 °C,2.75 °C,1.42 °C,0.39 °C,2.43 °C
Nc1ncc(-c2ccnc(Nc3ccncc3)n2)c(CC2CC2)n1,0.51 °C,1.45 °C,1.53 °C,0.58 °C,0.33 °C,0.37 °C,0.77 °C,0.52 °C,3.13 °C,2.16 °C
COCCNCc1ccc(-c2cc3nccc(Oc4ccc(NC(=O)C5(C(=O)Nc6ccc(F)cc6)CC5)cc4F)c3s2)nc1 [Sitravatinib (MGCD516)],0.24 °C,1.12 °C,-0.27 °C,1.87 °C,7.72 °C,5.29 °C,0.47 °C,2.12 °C,7.48 °C,1.18 °C
CN(C)CCCn1cc(C2=C(c3c[nH]c4ccccc34)C(=O)NC2=O)c2ccccc21,0.59 °C,1.19 °C,0.85 °C,0.38 °C,0.56 °C,0.73 °C,0.35 °C,0.74 °C,0.09 °C,0.48 °C
COc1cc(Nc2ncc(F)c(Nc3ccc4c(n3)NC(=O)C(C)(C)O4)n2)cc(OC)c1OC [R406 (free base)],5.12 °C,8.58 °C,0.44 °C,0.7 °C,1 °C,3.16 °C,2.03 °C,4.18 °C,13 °C,0.86 °C
C=CC(=O)Nc1cccc(Nc2nc(Nc3ccc(OCCOC)cc3)ncc2F)c1,1.56 °C,8.86 °C,1.84 °C,0.22 °C,0.42 °C,1.81 °C,0.8 °C,3.49 °C,9.32 °C,0.13 °C
COc1cc(Nc2ncc(F)c(Nc3ccc4c(n3)N(COP(=O)(O)O)C(=O)C(C)(C)O4)n2)cc(OC)c1OC [Fostamatinib (R788)],4.42 °C,6.53 °C,0.92 °C,0.09 °C,1.18 °C,3.04 °C,0.54 °C,3.76 °C,11 °C,0.23 °C
CC(C)Oc1ccc(-c2nn([C@@H](C)c3oc4ccc(F)cc4c(=O)c3-c3cccc(F)c3)c3ncnc(N)c23)cc1F,1.03 °C,1.25 °C,0.79 °C,0.47 °C,0.6 °C,0.55 °C,-0.1 °C,0.12 °C,1.41 °C,1.06 °C
CC(C)n1nc(-c2cc3cc(O)ccc3[nH]2)c2c(N)ncnc21 [Torkinib (PP242)],0.56 °C,1.53 °C,1.1 °C,3.14 °C,1.04 °C,0.66 °C,0.64 °C,0.63 °C,0.74 °C,0.57 °C
Cc1nc2ccc(-n3ncc(C(=O)c4cc5ccccc5[nH]4)c3N)cc2[nH]1,-0.72 °C,2.34 °C,-0.42 °C,1.52 °C,2.11 °C,0.1 °C,0.91 °C,1.17 °C,0.03 °C,1.37 °C
N#Cc1cccc(-c2c[nH]c3ncnc(N4CCOCC4)c23)c1,1.38 °C,0.98 °C,0.99 °C,4.38 °C,1.62 °C,0.07 °C,0.61 °C,2.7 °C,3.85 °C,0.73 °C
CCn1c(=O)c(-c2cc[nH]n2)cc2c(C)nc(N)nc21,-0.09 °C,0.91 °C,0.72 °C,0.14 °C,0.34 °C,0.36 °C,0 °C,0.79 °C,0.62 °C,0.52 °C
Cn1nccc1Nc1nccc(-c2ccn([C@H](CO)c3ccc(Cl)c(F)c3)c(=O)c2)n1,1.99 °C,-0.22 °C,0.52 °C,0 °C,0.09 °C,0.22 °C,-0.02 °C,0.98 °C,0.71 °C,-0.12 °C
O=C1Cc2c([nH]c3ccc(Br)cc23)-c2ccccc2N1 [Kenpaullone],0.8 °C,2.91 °C,0.89 °C,3.38 °C,1.58 °C,5.88 °C,1.24 °C,1.62 °C,2.5 °C,2.97 °C
Cc1ccc(NC(=O)c2cccc(C(C)(C)C#N)c2)cc1Nc1ccc2ncn(C)c(=O)c2c1,2.69 °C,0.66 °C,1.2 °C,3.69 °C,0.79 °C,0.4 °C,1.74 °C,0.95 °C,1.71 °C,1.2 °C
COc1cc(Nc2c(C#N)cnc3cc(OCCCN4CCN(C)CC4)c(OC)cc23)c(Cl)cc1Cl [Bosutinib (SKI-606)],0.91 °C,1.47 °C,0.95 °C,-0.23 °C,-0.85 °C,0.24 °C,0.38 °C,0.38 °C,0.1 °C,-0.22 °C
c1cn2cc(-c3ccc4cn[nH]c4c3)nc(Nc3ccc(N4CCOCC4)cc3)c2n1 [Entospletinib (GS-9973)],2.14 °C,7.21 °C,1.39 °C,2 °C,2.82 °C,1.17 °C,-0.11 °C,3.77 °C,8.09 °C,0.54 °C
COc1cc(N2CCC(N)CC2)ccc1Nc1ncc(Cl)c(-c2c[nH]c3ccccc23)n1,5.66 °C,7.59 °C,2.23 °C,0.87 °C,0.6 °C,6.87 °C,1.19 °C,7.02 °C,9.17 °C,1.36 °C
O=C(NOCC(O)CO)c1cc(Br)c(F)c(F)c1Nc1ccc(I)cc1F (stereo not given),2.4 °C,2.2 °C,1.6 °C,1.18 °C,0.03 °C,0.55 °C,2.41 °C,1.08 °C,1.22 °C,2.02 °C
O=C(NCCO)c1cccc(-c2cc(Nc3ccc(OC(F)(F)F)cc3)ncn2)c1,1.41 °C,0.68 °C,0.09 °C,0.31 °C,0.88 °C,0.38 °C,0.33 °C,0.44 °C,-0.05 °C,0.95 °C
